# AmpC no deterg = qHTS Inhibitors of AmpC Beta-Lactamase (assay without detergent); Potency, µM (titrated, usually from 57.1 µM), for the others: top-dose activity change, negative = inhibition, usual class: inhibitors; AmpC nitrocefin hydrolysis, absorbance 480 nm, 0.0001% Triton; P00811; 0.52% of 330,000 active;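 further: plate controls were no compound for no effect and no enzyme for full effect; nearly all actives have a fitted effect of over 20% in size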
# Target sequence (P00811 whole entry, looked up): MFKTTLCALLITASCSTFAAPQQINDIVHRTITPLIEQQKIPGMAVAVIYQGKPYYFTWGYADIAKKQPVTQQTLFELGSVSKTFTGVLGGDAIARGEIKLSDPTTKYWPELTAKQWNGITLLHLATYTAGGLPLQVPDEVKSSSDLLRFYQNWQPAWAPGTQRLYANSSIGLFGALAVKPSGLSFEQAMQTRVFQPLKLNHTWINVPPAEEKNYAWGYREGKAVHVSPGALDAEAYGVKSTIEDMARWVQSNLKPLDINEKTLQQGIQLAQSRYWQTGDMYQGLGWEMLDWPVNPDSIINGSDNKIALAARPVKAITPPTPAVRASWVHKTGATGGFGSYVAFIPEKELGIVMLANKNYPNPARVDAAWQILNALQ
#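 AmpC (5.3 nM in the dispensed reagent) in 20 mM phosphate pH 7.0 with 0.01% (detergent screen) or 0.0001% Triton X-100 was preincubated with compounds for 15 min at room temperature. Nitrocefin was then added from an 800 uM solution, and hydrolysis was followed at 480 nm.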
# Marburg entry inh = qHTS for inhibitors of binding or entry into cells for Marburg Virus; Marburg virus pseudotyped entry inhibition, cell reporter; Potency, µM (titrated, usually from 37.8 µM), for the others: top-dose activity change, negative = inhibition, usual class: inhibitors; 1.8% of 300,000 active; AID 540276, 2011; calls by dose curve; tested in HEK293 cells
# AmpC detergent = qHTS Inhibitors of AmpC Beta-Lactamase (assay with detergent) | P00811 | 0.041% of 370,000 active | AmpC hydrolysis of nitrocefin, absorbance 480 nm, 0.01% Triton | AID 485294, 2010 | Potency, µM (top dose mostly 114 µM), without a hit: at the highest dose activity change, negative = inhibition, hits mostly inhibitors;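 further: 0% = no-compound wells and -100% = no-enzyme wells; nearly all actives have a fitted effect of over 25% in size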
#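 AmpC (5.3 nM in the dispensed reagent) in 20 mM phosphate pH 7.0 with 0.01% (detergent screen) or 0.0001% Triton X-100 was preincubated with compounds for 15 min at room temperature. Nitrocefin was then added from an 800 uM solution, and hydrolysis was followed at 480 nm.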
# AMA1-RON2 inh = qHTS for Inhibitors of AMA1-RON; Towards Development of Antimalarial Drug Lead: Primary Screen. AID 720542, 2013. Potency, µM (series often up to 58.2 µM), inactives show at the highest dose activity change, negative = inhibition, hits mostly inhibitors. 0.2% of 360,000 active. AlphaScreen AMA1-biotinylated RON2 peptide binding;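 further: 0% = vehicle wells and -100% = peptide control; nearly all actives have a fitted effect of over 45% in size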
#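 AMA1 (3D7) with his tag at 25 nM final met compounds first, then biotinylated RON2 peptide at 25 nM; detection used donor plus acceptor beads, 10 µg/mL apiece, read by AlphaScreen after 30 min at room temperature.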
# LASV entry inh = qHTS for Inhibitors of binding or entry into cells for Lassa Virus | Lassa virus pseudotype entry inhibition, cell reporter | Potency, µM (titrated, usually from 37.9 µM), inactives show at the top dose activity change, negative = inhibition, usual class: inhibitors | 1.2% of 300,000 active; calls by dose curve; tested in HEK293 cells; further: nearly all actives have a fitted effect of over 50% in size
# * hit, by the source's call; ? = inconclusive; nt = no result shown; ! = a repeat was not active; [ ] = remark or other dose. Rows were chosen to be rich in hits. Some 2.3% of all compounds tested hit in one or more screens of this group. Unless noted, the call rests on the fitted dose curve; in most records, active means well fitted curve in the direction sought with a large enough effect; inconclusive means small, poorly fitted or top-dose-only effect, or another doubt; inactive means no such curve, though single readings can be large; an effect the other way counts as inactive or inconclusive. Unless noted, on the % scale 0 is the no-effect control and ±100 the full control effect; potency means the concentration at half of the fitted maximal effect.
SMILES,AmpC no deterg,Marburg entry inh,AmpC detergent,AMA1-RON2 inh,LASV entry inh
COc1cc(C(CCN2CCN(c3ccccc3)CC2)c2c(OC)cc(OC)c3c(C)cc(=O)oc23)cc(OC)c1OC (stereo not given),151.3%,nt,-4.7%,?,nt
O=[N+]([O-])c1ccccc1Nc1ccccc1,-21.0%,-2.7%[46.1 µM],3.1%,10µM*,-23.3%
Cc1cccc(N(CC(=O)N(C)Cc2ccccc2)S(=O)(=O)c2ccccc2)c1C,nt,?,10.0%,nt,-12.5%[46.1 µM]
O=C(Nc1ccc(F)c(Cl)c1)Nc1c[nH]c(=O)[nH]c1=O,nt,nt,-0.1%,nt,?
CC1=C(C(=O)NCc2ccccn2)C2(CCC(C)CC2)OC1=O (stereo not given),2.82µM*,nt,?,54.4%,nt
CCN(CC)C(=O)C1=C(C)Nc2nc3ccccc3n2C1c1ccc(Cl)cc1 (stereo not given),nt,1.4%[46.1 µM],18.4%,nt,5.3%[46.1 µM]
C=CCCCN1C=C(C(C)=O)C(c2ccccc2)NC1=O (stereo not given),nt,18.2%[14.2 µM],nt,nt,nt
CSc1ccc(CN(C)C(C)C(=O)NCC2CCCCC2)cc1 (stereo not given),102.3%,11.2µM*,-6.1%,-3.5%,16.4%[46.1 µM]
Cc1ccc(NC(=O)N2CCCCCC2)cc1C,-4.9%,?,1.8%,-6.8%,-16.4%[46.1 µM]
O=C1NN(c2ccccc2)C(=O)/C1=C\c1cccn1-c1ccc(Cl)c([N+](=O)[O-])c1,-22.0%,11.2µM*,2.7%,-4.4%,?
CCc1cccc2sc(N3CCN(C(=O)c4ccc([N+](=O)[O-])o4)CC3)nc12,28.8%,5.01µM*,?,?,?
NC(=O)c1c(Br)n(C2OC(CO)C(O)C2O)c2ncnc(N)c12 (stereo not given),nt,?,nt,17.9%,?
COc1ccc(-c2nc3cc(NC(=O)c4ccc(C)cc4)ccc3o2)cc1Cl,nt,nt,-9.7%,nt,11.1%[46.1 µM]
COc1ccc(N2CCN(C(=O)c3ccc4c(=O)n(CCc5ccc(OC)c(OC)c5)c(=O)[nH]c4c3)CC2)cc1,23.9%,11.2µM*,0.7%,10.5%,-26.2%
CCCC1=Nc2cc(C(=O)NCCCOC(C)C)ccc2Sc2ccccc21,172.2%,?,?,-10.9%,6.51µM*
O=S(=O)(Nc1ccc(F)cc1F)c1ccc(-n2cccn2)cc1,nt,nt,-6.7%,nt,14.4%[46.1 µM]
Cc1ccc(C(=O)Nc2ncc(C)s2)o1,-4.4%,5.2%,-2.1%,15.0%,?
O=C(CN1C(=O)c2ccccc2S1(=O)=O)c1ccc(F)c(F)c1,-18.9%,10µM*,5.8%,14.0%,?
Cc1cc(/C=c2/sc3nc4ccccc4n3c2=O)c(C)n1-c1ccccn1,-18.9%,?,-12.0%,-2.1%,0.206µM*
CC(=O)Nc1ccc(NC(=O)COC(=O)C2(c3ccc(Cl)cc3)CCCC2)cc1,68.7%,13µM*,?,-7.2%,?
CCc1ccc(NC(=O)CSC2=Nc3ccccc3C3=NC(CCC(=O)NCc4cccs4)C(=O)N23)cc1 (stereo not given),nt,nt,5.2%,nt,-10.4%[46.1 µM]
Cc1ccc(-c2nnc(-c3ccccc3)c(-c3ccccc3)n2)cc1,-27.1%,-0.4%,-11.4%,-14.9%,-20.3%
Cc1ccc(NC(=O)c2ccc(COc3ccccc3Cl)o2)cc1,nt,nt,-7.7%,nt,1.6%[46.1 µM]
O=C(O)c1ccc(N/N=C/c2ccc(OC(=O)c3ccccc3Cl)cc2)cc1,-55.1%,?,-1.0%,-15.0%,0.708µM*
CCCc1cc(=O)oc2cc(OCC(=O)Nc3ccc(S(N)(=O)=O)cc3)ccc12,28.2µM*,nt,56.2µM*,0.3%,nt
SMILES,AmpC no deterg,Marburg entry inh,AmpC detergent,AMA1-RON2 inh,LASV entry inh
Cc1ccc(NC2=C(N3CCCCC3)C(=O)c3ccccc3C2=O)cc1,-14.0%,?,-0.8%,1.6%,?
CC1=C(C(=O)OCc2ccc3c(c2)OCO3)C(c2ccc(Cl)cc2)NC(=O)N1 (stereo not given),-22.8%,2.06µM*,-8.8%,-0.1%,?
Cc1cc(Br)ccc1NC(=O)C1(S(=O)(=O)c2ccc(Cl)cc2)CC1,nt,-2.6%[46.1 µM],17.8%,nt,8.7%[46.1 µM]
CC1(C)C[C@H](n2[nH]c(=O)c3c2NC(=O)CS[C@@H]3c2ccccc2)CCO1,nt,13.9%,nt,nt,nt
CNCCC=C1c2ccccc2C=Cc2ccccc21,nt,nt,nt,-12.8%,nt
COc1ccc(F)c(CN2CCCC(CO)(Cc3cccc(Cl)c3)C2)c1 (stereo not given),38.3%,nt,-14.7%,-2.5%,nt
CC(=O)O[C@H]1C[C@@H]2OC3C=C(C)CCC3(C)[C@@]1(C)[C@@]21CO1 (stereo not given in full),nt,0.447µM*,nt,8.9%,nt
CC(C)Cc1ccc(C(=O)NCCOc2ccccc2)o1,-3.7%,-3.4%[46.1 µM],-2.0%,-3.6%,2.82µM*
Cc1ccccc1NC(=O)Cc1nc(COC(=O)c2cccc(O)c2)cs1,-30.8%,nt,4.7%,-3.5%,nt
CC(C)N1C/C(=C/c2cccnc2)C(=O)/C(=C/c2cccnc2)C1,-2.2%,4.47µM*,3.5%,3.2%,12.6µM*
Cc1ccc(Cn2ccn(Cc3ccc(C)cc3)c(=O)c2=O)cc1,nt,nt,17.1%,nt,-19.2%[46.1 µM]
O=C(Nc1ccc(Br)cc1)c1ccc(F)c(S(=O)(=O)N2CCc3ccccc32)c1,nt,nt,-2.5%,nt,?
O=c1c2c(nc3c(-c4ccc(Cl)cc4)c[nH]n13)CCCC2,-46.3%,?,-3.2%,2.0%,10µM*
CCN1CC(CN(C)Cc2cn(-c3ccc(C)cc3)nc2-c2cccc(C)c2)CC1=O (stereo not given),216.0%,11.2µM*,1.0%,-5.9%,?
Cc1ccc(C(=O)N/C(=C\c2ccc(-c3ccc(Br)cc3)o2)C(=O)NCCCN(C)C)cc1,31.6%[11.4 µM],nt,?,-18.1%,nt
CCN1CCN(C(=O)c2cc3c(=O)n(C)c4ccccc4c3n2C)CC1,11.2µM*,nt,?,17.8%,nt
O=C(N/N=C/c1ccc(O)cc1)c1ccc(NC(=O)c2ccccc2Br)cc1,-33.6%,?,?,3.4%,2.51µM*
COc1cc(C2Nc3ccccc3C(=O)N2c2ccc3c(c2)OCCO3)ccc1OCC(C)C (stereo not given),-10.7%,?,2.0%,0.0%,?
CC(C)(C)OC(=O)N1CCC(c2c(C(=O)NCc3ccc4c(c3)OCO4)cnn2-c2ccc(F)cc2F)CC1,nt,nt,6.9%,nt,-30.7%[46.1 µM]
CC1(C)CC(N2CCCC2)=CC(=[N+]2CCCCC2)C1,-12.1%,?,-0.8%,-2.7%,?
COCCCNCCCOc1ccc(Cl)cc1Br,7.2%,16.4µM*,-0.6%,14.6%,-18.3%
Nc1n[nH]c2cc(=O)n(-c3cccc(C(F)(F)F)c3)nc12,-10.5%,nt,5.5%,48.6%,nt
CNc1ccccc1C(C)(C)c1cc(-c2cccc([N+](=O)[O-])c2)no1,-51.4%,4.47µM*,?,?,?

# Bioassay records: PubChem BioAssay, National Center for Advancing Translational Sciences (NCATS)
